From PubChem BioAssay (Tox21)
Inconclusive results are not listed. Activity calls are given as the source filed them. Unless noted, calls follow the shape of the dose curve; as a rule, active = well fitted curve in the direction sought with a large enough effect in the repeat runs; inconclusive = weak or mixed curves; inactive = no such curve, though single readings can be large; an effect the other way counts as inactive or inconclusive.

Columns and labels:
[1] = qHTS assay to identify small molecule antagonists of the glucocorticoid receptor (GR) signaling pathway - cell viability counter screen (AID 720693); also: nearly all actives have a fitted effect of over 55% in size
[2] = qHTS assay for identifying genotoxic compounds that show differential cytotoxicity against isogenic chicken DT40 cell lines with known DNA damage response pathways - wild type cell line (AID 743012); also: nearly all actives have a fitted effect of over 60% in size
Procedure, shortened: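 Luminescent ATP viability signal (CellTiter-Glo, 30 min RT) recorded after wild type DT40 cells were incubated with compounds for 40 h at 37 C/5% CO2.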

[3] = qHTS assay for identifying genotoxic compounds that show differential cytotoxicity against isogenic chicken DT40 cell lines with known DNA damage response pathways - Rev3 mutant cell line (AID 743014); also: nearly all actives have a fitted effect of over 55% in size
[4] = qHTS assay for identifying genotoxic compounds that show differential cytotoxicity against isogenic chicken DT40 cell lines with known DNA damage response pathways - Rad54/Ku70 mutant cell line (AID 743015); also: nearly all actives have a fitted effect of over 60% in size
[5] = qHTS assay to identify small molecule antagonists of the androgen receptor (AR) signaling pathway - cell viability counter screen (AID 743033; also: nearly all actives have a fitted effect of over 45% in size)
[6] = qHTS assay to identify small molecule antagonists of the androgen receptor (AR) signaling pathway using the MDA cell line - cell viability counter screen (AID 743041; also: nearly all actives have a fitted effect of over 45% in size)
Procedure, shortened: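 Compound exposure lasted 16 h at 37C in MDA-kb2 AR-luc cells stimulated with R1881. Protease-based CellTiter-Fluor reagent was applied for the final 30 min and fluorescence measured.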

[7] = qHTS assay to identify small molecule antagonists of the thyroid receptor (TR) signaling pathway - cell viability counter screen (AID 743064); also: nearly all actives have a fitted effect of over 50% in size
Procedure, shortened: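 In-well cytotoxicity read by CellTiter-Fluor (30 min, 37 C) following 23.5 h exposure of GH3 cells bearing a TRE-luciferase sensor. Compounds were added alongside 1 nM (final) T3 to drive TR transactivation.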

[8] = qHTS assay to identify small molecule antagonists of the thyroid receptor (TR) signaling pathway (AID 743065); also: series mostly up to about 70 µM; nearly all actives have a fitted effect of over 55% in size
Procedure, shortened: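 GH3.TRE-Luc rat pituitary cells (two TREs driving luciferase) were dosed with compound, then stimulated with 1 nM T3 (final) for 23.5 h at 37 C. ONE-Glo luminescence was the read-out, with CellTiter-Fluor fluorescence as the cytotoxicity counter-screen.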

[9] = tested on: thyroid hormone receptor (rat, GH3 cells); test: qHTS assay to identify small molecule agonists of the thyroid receptor (TR) signaling pathway (AID 743066; calls by dose curve)
[10] = biological target: Estrogen receptor (Homo sapiens) (UniProt P03372); test: qHTS assay to identify small molecule antagonists of the estrogen receptor alpha (ER-alpha) signaling pathway (AID 743069; active = well fitted curve in the direction sought with a large enough effect in the signal ratio in the repeat runs, not every such curve was filed as active; the % refers to the signal ratio)
Sequence of Estrogen receptor (Homo sapiens) (P03372 whole entry, looked up): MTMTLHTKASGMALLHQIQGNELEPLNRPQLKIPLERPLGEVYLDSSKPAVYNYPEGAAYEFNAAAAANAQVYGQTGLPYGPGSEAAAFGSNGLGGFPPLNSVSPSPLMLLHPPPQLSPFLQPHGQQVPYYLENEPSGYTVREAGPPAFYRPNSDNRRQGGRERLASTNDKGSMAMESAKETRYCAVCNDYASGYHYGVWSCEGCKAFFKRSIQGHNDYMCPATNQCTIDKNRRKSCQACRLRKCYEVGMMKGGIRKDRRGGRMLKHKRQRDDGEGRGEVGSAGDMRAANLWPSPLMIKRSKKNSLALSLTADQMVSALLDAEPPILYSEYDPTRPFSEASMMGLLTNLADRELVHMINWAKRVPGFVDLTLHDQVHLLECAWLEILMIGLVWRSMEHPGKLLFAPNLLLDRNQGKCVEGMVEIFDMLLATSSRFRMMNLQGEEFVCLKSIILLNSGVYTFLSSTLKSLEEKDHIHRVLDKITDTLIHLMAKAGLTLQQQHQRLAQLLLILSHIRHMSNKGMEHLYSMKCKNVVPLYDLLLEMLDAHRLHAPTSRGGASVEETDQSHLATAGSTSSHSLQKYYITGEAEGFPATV
Procedure, shortened: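 In this cell-based reporter format, GripTite HEK293 cells harbouring ER-alpha-UAS-bla were grown overnight with 2% charcoal-stripped FBS, dosed with DMSO-dissolved compounds, then challenged with 17beta-estradiol. After 18 hr at 37C, beta-lactamase activity was detected by FRET fluorescence.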

[11] = qHTS assay to identify small molecule antagonists of the estrogen receptor alpha (ER-alpha) signaling pathway - cell viability counter screen (AID 743074; calls by dose curve; also: nearly all actives have a fitted effect of over 45% in size)
[12] = biological target: Estrogen receptor (Homo sapiens) (UniProt P03372); test: qHTS assay to identify small molecule agonists of the estrogen receptor alpha (ER-alpha) signaling pathway (AID 743075; calls by dose curve)
[13] = biological target: Estrogen receptor (Homo sapiens) (UniProt P03372); test: qHTS assay to identify small molecule agonists of the estrogen receptor alpha (ER-alpha) signaling pathway using the BG1 cell line (AID 743079); also: nearly all actives have a fitted effect of over 20% in size
[14] = qHTS assay to identify small molecule antagonists of the estrogen receptor alpha (ER-alpha) signaling pathway using the BG1 cell line (AID 743080; calls by dose curve;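 also: BG1 cells stimulated with 17beta-estradiol alongside compound; series mostly up to about 70 µM; nearly all actives have a fitted effect of over 25% in size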)
Procedure, shortened: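 Readout is ONE-Glo luminescence, taken 30 min at room temperature after reagent addition, preceded by a CellTiter-Fluor viability read; BG1-Luc-4E2 cells had received compound and 17beta-estradiol for 21.5 h at 37 C.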

[15] = qHTS assay to identify small molecule antagonists of the estrogen receptor alpha (ER-alpha) signaling pathway using the BG1 cell line - cell viability counter screen (AID 743081);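 also: compound given together with 17beta-estradiol as the ER stimulus; series mostly up to about 70 µM; nearly all actives have a fitted effect of over 45% in size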
Aromatase (Homo sapiens) = Aromatase (Homo sapiens) (UniProt P11511); test: qHTS assay to identify aromatase inhibitors (AID 743083); also: series mostly up to about 70 µM; nearly all actives have a fitted effect of over 55% in size
Sequence of Aromatase (Homo sapiens) (P11511 whole entry, looked up): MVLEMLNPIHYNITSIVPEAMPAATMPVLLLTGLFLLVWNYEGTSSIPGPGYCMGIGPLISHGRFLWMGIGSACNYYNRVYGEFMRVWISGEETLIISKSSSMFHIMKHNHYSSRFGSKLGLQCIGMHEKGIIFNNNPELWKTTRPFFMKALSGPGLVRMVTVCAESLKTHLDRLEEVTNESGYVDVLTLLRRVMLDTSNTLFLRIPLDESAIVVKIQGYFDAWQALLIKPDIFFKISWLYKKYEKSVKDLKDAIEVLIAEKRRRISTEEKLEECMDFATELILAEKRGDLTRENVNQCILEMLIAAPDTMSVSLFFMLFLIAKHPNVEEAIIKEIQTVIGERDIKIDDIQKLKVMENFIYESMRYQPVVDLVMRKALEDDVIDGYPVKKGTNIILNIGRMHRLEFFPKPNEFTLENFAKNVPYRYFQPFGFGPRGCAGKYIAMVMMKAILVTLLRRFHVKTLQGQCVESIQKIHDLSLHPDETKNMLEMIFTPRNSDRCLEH

[16] = biological target: Androgen receptor (Homo sapiens) (UniProt P10275); test: qHTS assay to identify small molecule antagonists of the androgen receptor (AR) signaling pathway (AID 743035; active = well fitted inhibition curve with a large enough effect in the signal ratio in the repeat runs, not every such curve was filed as active; the % refers to the signal ratio)
Sequence of Androgen receptor (Homo sapiens) (P10275 whole entry, looked up): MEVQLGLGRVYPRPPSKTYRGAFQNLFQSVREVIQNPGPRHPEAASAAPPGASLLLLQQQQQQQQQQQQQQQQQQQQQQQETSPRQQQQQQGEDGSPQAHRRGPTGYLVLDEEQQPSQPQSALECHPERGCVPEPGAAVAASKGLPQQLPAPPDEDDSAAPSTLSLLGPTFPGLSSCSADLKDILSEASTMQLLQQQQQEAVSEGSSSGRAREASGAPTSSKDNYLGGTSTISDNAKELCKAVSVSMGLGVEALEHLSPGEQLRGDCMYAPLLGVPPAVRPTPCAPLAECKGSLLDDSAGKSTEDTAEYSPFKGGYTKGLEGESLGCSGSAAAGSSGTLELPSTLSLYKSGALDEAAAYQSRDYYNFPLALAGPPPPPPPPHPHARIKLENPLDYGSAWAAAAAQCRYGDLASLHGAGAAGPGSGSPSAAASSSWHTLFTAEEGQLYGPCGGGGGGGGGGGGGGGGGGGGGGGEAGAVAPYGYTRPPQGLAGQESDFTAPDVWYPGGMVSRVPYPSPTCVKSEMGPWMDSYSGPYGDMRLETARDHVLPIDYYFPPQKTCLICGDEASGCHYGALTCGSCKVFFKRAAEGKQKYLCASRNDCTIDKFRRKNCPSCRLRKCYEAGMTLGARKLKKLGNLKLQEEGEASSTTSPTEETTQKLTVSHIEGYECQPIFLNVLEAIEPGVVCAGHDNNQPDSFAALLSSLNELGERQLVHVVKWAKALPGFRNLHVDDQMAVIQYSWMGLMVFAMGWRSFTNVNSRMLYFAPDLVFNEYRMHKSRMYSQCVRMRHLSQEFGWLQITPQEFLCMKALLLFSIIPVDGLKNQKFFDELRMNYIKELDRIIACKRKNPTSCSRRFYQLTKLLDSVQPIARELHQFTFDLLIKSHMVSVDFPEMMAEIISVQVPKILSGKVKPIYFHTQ
Procedure, shortened: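 Quantitative HTS of the Tox21 10K library used HEK293 AR-UAS-bla cells stimulated with R1881 alongside compound for 16 h at 37C, followed by beta-lactamase FRET detection (LiveBLAzer B/G, 2 h, RT).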

[17] = biological target: Androgen receptor (Homo sapiens) (UniProt P10275); test: qHTS assay to identify small molecule agonists of the androgen receptor (AR) signaling pathway (AID 743036; active = well fitted activation curve with a large enough effect in the signal ratio in the repeat runs, with a control signal flat, not every such curve was filed as active; the % refers to the signal ratio)
Procedure, shortened: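 Activation was read as beta-lactamase FRET signal from LiveBLAzer B/G substrate, added for 2 h at room temperature. Before that, GeneBLAzer AR-UAS-bla GripTite (HEK293) cells had 16 h compound exposure at 37C.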

[18] = biological target: Androgen receptor (Homo sapiens) (UniProt P10275); test: qHTS assay to identify small molecule agonists of the androgen receptor (AR) signaling pathway using the MDA cell line (AID 743040; also: nearly all actives have a fitted effect of over 20% in size)
Procedure, shortened: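 Testing was done with the MDA-kb2 AR-luc line, a human breast carcinoma stably transfected with MMTV-luciferase containing AR and GR response elements. Cells were exposed 16 h at 37C before ONE-Glo luminescence detection.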

Measured: Potency

C=Cc1ccccc1
not listed: [16] | [17] | [18]
inactive: all other assays above

Cn1cnc2c(F)c(Nc3ccc(Br)cc3Cl)c(C(=O)NOCCO)cc21
not listed: [6] | [7] | [8] | [10] | [12] | [13] | [14]
inactive: all other assays above

Cc1cccc(C)c1NC(=O)CN1CCCCCC1
not listed: [7] | [16] | [17] | [18]
inactive: all other assays above

O=C1CCCCC1C1CCCCC1 (stereo unspecified)
not listed: [7] | [16] | [17] | [18]
inactive: all other assays above

Cc1ccc(C(C)C)cc1O
not listed: [10] | [12] | [13] | [14] | [16] | [17] | [18]
inactive: all other assays above

COc1ccccc1OCC(O)COC(N)=O (stereo unspecified)
not listed: [15] | [16] | [17] | [18]
inactive: all other assays above

CCCCC1CCC(=O)O1 (stereo unspecified)
not listed: [16] | [17] | [18]
inactive: all other assays above

OCC(CBr)(CBr)CBr
not listed: Aromatase (Homo sapiens) | [16] | [17] | [18]
inactive: all other assays above

CC(C)C(=O)OCC(C)(C)C(O)C(C)C (stereo unspecified)
not listed: [7] | [16] | [17] | [18]
inactive: all other assays above
